Key:
[1] = molecular target: Tumor necrosis factor receptor superfamily member 10B (Homo sapiens) (UniProt O14763); assay: viability loss of caspase-8 NB7 cells with TRAIL – with/without TRAIL, luminescence panel, confirmation (AID 651596); settings: NB7 neuroblastoma + caspase-8, TRAIL sensitization, NB7 Caspase-8, with TRAIL, mean of runs, at 10 µM, stronger effect = higher value
[2] = as above; settings: NB7 neuroblastoma + caspase-8, without TRAIL, NB7 Caspase-8, without TRAIL, mean of runs, at 10 µM

Sequence of Tumor necrosis factor receptor superfamily member 10B (Homo sapiens) (O14763 whole entry, looked up): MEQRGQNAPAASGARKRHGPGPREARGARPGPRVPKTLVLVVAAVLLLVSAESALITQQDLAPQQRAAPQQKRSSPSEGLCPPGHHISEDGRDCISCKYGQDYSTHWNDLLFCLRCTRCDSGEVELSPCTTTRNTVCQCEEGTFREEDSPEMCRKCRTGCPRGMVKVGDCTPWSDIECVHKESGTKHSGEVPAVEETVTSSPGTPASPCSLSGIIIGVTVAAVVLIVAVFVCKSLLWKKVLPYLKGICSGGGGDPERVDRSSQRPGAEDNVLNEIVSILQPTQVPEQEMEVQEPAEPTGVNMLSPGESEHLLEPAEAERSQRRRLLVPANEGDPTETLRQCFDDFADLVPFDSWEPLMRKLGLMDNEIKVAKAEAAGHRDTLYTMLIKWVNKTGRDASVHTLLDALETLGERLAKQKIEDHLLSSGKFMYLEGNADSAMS

SMILES | activity [1] [%] | activity [2] [%]
COc1ccc2[nH]c(C(=O)Nc3cccc(C)n3)cc2c1 | 58.8 | 59.5
O=C(CN(Cc1ccccc1)C(=O)CCl)c1cccc(Br)c1 | 99.3 | 93.5
Cc1ccc2oc(/N=C(\N)NC(=O)C3CC3)nc2c1 | 56.4 | 71
Cc1ccc(C(=O)Nc2ccc3c(c2)OCO3)cc1 | 75.8 | 63
O=C(OCn1ncc(Cl)c(Cl)c1=O)c1cccc(C(F)(F)F)c1 | 99.2 | 99.3
Cc1ccc(/C(N)=N/OC(=O)c2ccc(F)cc2)cc1 | 96.3 | 92.5
C=C1CC2(CC(c3ccccc3)OC(c3ccccc3)C2)OC1=O (stereo not drawn) | 47 | 73.1
N#CCCCC#Cc1ccc2c(c1)COc1c3ccccc3nn1-2 | 78.1 | 75.6
CCc1ccc(C(=O)Cn2ncc(Cl)c(Cl)c2=O)cc1 | 99.2 | 99.4
N/C(=N\OC(=O)c1ccccc1Cl)c1cccnc1 | 67.2 | 70.6
O=C1C(=C(I)I)c2ccccc2-c2ccccc21 | 38 | 99.6
COc1ccc(C=C2C=C(C(C)(C)C)C(=O)C(C(C)(C)C)=C2)cc1OC | 93.4 | 98.8
CN(C)C(=O)N1CCN(c2nc(-c3ccccc3)cs2)CC1 | 43.7 | 48.5
COCCn1c(C)cc(C(=O)COC(=O)c2ccc(Cl)c(S(N)(=O)=O)c2)c1C | 52 | 52.4
Cc1cccc(-c2noc(-c3csc([C@@H]4C[C@H](O)[C@@H](CO)O4)n3)n2)c1 | 36.7 | 29.3
C#CCSc1nnc(-c2sc(-c3ccccc3)nc2C)n1C | 84.7 | 90
NC(=O)c1ccccc1N/C=C/C(=O)c1ccccc1 | 73.4 | 58.9
CCN1CCN(c2ccc(S(=O)(=O)N3CCCCC3)cc2NC(=O)c2ccc([N+](=O)[O-])s2)CC1 | 49.6 | 54.1
CN(C)c1ccc(C(=O)Nc2nc3c(s2)CCCC3)cc1 | 51.9 | 48.6
O=C(C#Cc1ccccc1)c1ccccc1 | 54 | 96.6
CCOc1ccc(-c2ccc(SCC)nn2)cc1 | 75.4 | 71.5
CCCCCCCCCCCCCCCC[n+]1ccc(C(N)=O)cc1 | 92.1 | 88.5
Cn1cnc([N+](=O)[O-])c1Sc1nc(N)nc2c1ncn2C1CC(O)C(CO)O1 (stereo not drawn) | 68.8 | 65.6
CSc1ccc(/C=C/C(=O)NC(=O)c2ccccc2O)cc1 | 82.5 | 84.7
O=C(CSc1nnc(NC(=O)c2ccccc2)s1)NCc1ccco1 | 64.5 | 73.1

SMILES | activity [1] [%] | activity [2] [%]
c1csc(-c2ccc(N3CCOCC3)nn2)c1 | 69.5 | 69.4
COc1ccccc1C/C(N)=N/OC(=O)c1cccc([N+](=O)[O-])c1 | 89.8 | 69.6
COCCNC(=O)c1ccc2c3n(nc2c1)-c1ccccc1CO3 | 67.6 | 82
COC(=O)c1c(NC(=O)COc2ccc(Cl)cc2)sc2c1CC(C)(C)NC2(C)C | 81.2 | 93.9
C=Cc1ccc(Cn2c(C)c(C(=O)NCc3ccc(Cl)c(Cl)c3)sc2=O)cc1 | 91.2 | 68
CCCCCc1c(-c2ccc(OC)c(OC)c2)ncn1CCc1ccccc1OC | 22.7 | 30.2
COc1ccc(-c2cc3nc(C)cc(N)n3n2)cc1 | 90.2 | 86.5
COc1cccc(C(=O)Cn2c(=N)n(C)c3ccccc32)c1 | 65.8 | 66.2
O=C(Nc1ccc(-c2cn3ccccc3n2)cc1)c1cccs1 | 76.2 | 66.1
COCCN(C(=O)COC(=O)c1c(NC(C)=O)sc(C)c1C)c1c(N)n(Cc2ccccc2)c(=O)[nH]c1=O | 58.8 | 65.8
C=CCOC(=O)c1sc(NC(=O)c2ccco2)nc1C | 39.1 | 40.2
CCCCCCc1cc2cc(C(=O)Nc3ccc(OC)cc3)c(=O)oc2cc1O | 36 | 32.5
CCOC(=O)COc1ccc(-c2nnc(-c3ccccc3)o2)cc1 | 43.2 | 33.8
CC(=C/c1ccccc1)/C=N/NC(=O)c1cccs1 | 56 | 51.2
N#Cc1c(NC(=O)c2ccccc2)sc2c1CCCCC2 | 46.5 | 49.6
O=C(/C=C/c1cccnc1)/C=C/c1cccnc1 | 91.5 | 69.7
O=c1/c(=C/c2ccccn2)sc2nc3ccccc3n12 | 60 | 14.9
C/C(=N\NC(=O)c1ccccn1)c1ccc(Cl)cc1 | 44 | 46
O=C(Nc1nc2ccccc2[nH]1)c1ccc(Cl)cc1 | 94.4 | 94.1
O=C(c1cc(-c2ccc(Cl)cc2Cl)on1)N1CCOCC1 | 53.3 | 60.3
CCOC(=O)c1sc2nc3c(SCC(=O)O)cc(C(=O)c4ccccc4O)cn3c(=O)c2c1C | 49.1 | 42.5
CC1(C)N=C(N)N=C(N)N1c1ccccc1 | 83.4 | 87.2
C#CC(=O)N(c1cc(OC)ccc1OC)C(C(=O)NC1CCCC1)c1cccs1 (stereo not drawn) | 98.2 | 98.5
N#Cc1c(/N=C/c2cccs2)sc2c1CCCCC2 | 65.7 | 35.4
Cc1ccc(CNc2nc3ccccc3n2C)cc1 | 59.8 | 53.8

SMILES | activity [1] [%] | activity [2] [%]
c1c2c(cc3sc(N4CCOCC4)nc13)OCCO2 | 66.8 | 75
O=C(Nc1nnc(SCC(=O)N2CCOCC2)s1)c1ccccc1Cl | 72.6 | 78.2
CCOC(=O)c1cnc2c(-c3ccccc3)cnn2c1C | 50 | 35.7
C#Cc1ccc(NC(=O)C2(C)CCN2C(=O)Cc2ccc(-c3ccccc3)cc2)cc1 (stereo not drawn) | 94.4 | 68.4
COc1cccc(/C=C2/Sc3ccc(C(=O)NCCN4CCCCCC4)cc3NC2=O)c1 | 36 | 73.3
COc1ccccc1C(CNc1ccc(S(=O)(=O)N2CCCC2)cc1[N+](=O)[O-])N(C)C (stereo not drawn) | 52.1 | 55.8
COc1ccc(C(C(=O)NC2CCCCC2)N(C(=O)CCl)c2ccc(C)cc2)cc1 (stereo not drawn) | 99.5 | 99.3
FC(F)(F)c1cccc(Sc2nc(-c3ccccc3)nnc2C(F)(F)F)c1 | 42.5 | 60.4
O=C(Nc1nc(=O)c2ccccc2s1)c1ccc(F)cc1 | 64.8 | 72.2
CCOc1ccc(OCC(=O)Nc2cccc(S(=O)(=O)NC3=NCCC3)c2)cc1 | 68.9 | 64.6
CN(C)c1cccc(/C=C(\C#N)c2ccccc2)c1 | 28.8 | 40.8
CCOC(=O)c1cccc(NC(=O)/C=C/c2ccc3c(c2)OCO3)c1 | 78.9 | 78.7
Cc1c(C(=O)N2CCc3ccccc32)oc2ccccc12 | 48.2 | 41
CCCCN(C)C(=O)c1cc2cc3ccc(OC)cc3nc2s1 | 69.9 | 70.3
CC(C)(C)OC(=O)NCCCC[C@H](NC(=O)c1[nH]cnc1C(=O)Nc1ccccc1)C(=O)OC(C)(C)C | 74.2 | 58.6
Nc1ccc(-c2ncc(-c3ccccc3)o2)cc1 | 28.2 | 29.8
O=C(Nc1ccc2c(c1)CCC2)c1ccc(F)cc1 | 49.5 | 44.1
CC(C)[C@@H](CO)NC(=O)c1ccc2c3n(nc2c1)-c1ccccc1CO3 | 71.1 | 71.6
CCOc1ccc(C(=O)N/N=C/c2ccccc2[N+](=O)[O-])cc1 | 68 | 62.8
CC1CCc2cc(F)ccc2N1C(=O)CCl (stereo not drawn) | 99.3 | 98.8
C/C(=N\Nc1nncc2ccccc12)c1cccc(OC(F)F)c1 | 75.8 | 72.8
N=c1n(CC(=O)c2ccc(Br)s2)c2ccccc2n1Cc1ccccc1 | 20.9 | 20.6
Cc1ccccc1C(=O)O/N=C(\N)c1cccc([N+](=O)[O-])c1 | 80.9 | 79.9
Cc1ccc(C2=Nc3ccccc3N=C(C(Cl)Cl)C2)cc1 | 7.3 | 6.45
COc1ccc(C(=O)Nc2ccccc2C(=O)N/N=C/c2ccccn2)cc1OC | 80.7 | 59.5

SMILES | activity [1] [%] | activity [2] [%]
CCCn1c(Nc2nc3ccccc3n2C)nc2ccccc21 | 38.1 | 50.4
Cc1ccc2nc(-c3ccc(NC(=O)COC(=O)c4ccco4)cc3)sc2c1 | 73.4 | 74.6
O=c1c2[nH]c3ccc(F)cc3c2ncn1C1CCCCC1 | 59.1 | 49.5
COc1ccc(C2C(C(=O)N3CCN(c4ccccc4F)CC3)c3ccccc3C(=O)N2C)cc1 (stereo not drawn) | 74.5 | 59
O=[N+]([O-])c1cc(S(=O)(=O)N2CCCCCC2)ccc1F | 83.9 | 72.6
CCOc1ccccc1CNC(=O)C1CCN(c2nnc(C)c3c(C)n(-c4ccc(C)cc4)nc23)CC1 | 48.9 | 63.5
COc1ccc(N2Cc3ccccc3C2=O)cc1 | 67 | 62.5
COc1cc(C(=O)Nc2nc3ccccc3[nH]2)ccc1OC(F)F | 78.9 | 69.4
COC(=O)CSc1nc2cc(OC)ccc2cc1C#N | 75.6 | 70
Fc1ccccc1-c1ccc(/C=N/Nc2nc3ccccc3[nH]2)o1 | 82.7 | 79.2
CCCC(=O)Nc1ccc(-c2csc(N/N=C\c3ccncc3)n2)cc1 | 61.5 | 65.6
C(/C=C/c1ccccn1)=C\c1ccccc1 | 7.58 | 14.6
CN(c1ccccc1)S(=O)(=O)c1ccc(NC(=O)c2nc(S(C)(=O)=O)ncc2Cl)cc1 | 80.7 | 99.3
O=C1c2cc(F)ccc2-n2c1nc1ccccc1c2=O | 32.5 | 25.7
O=C(Nc1ccc2c(c1)OCCO2)C(=O)c1c[nH]c2ccccc12 | 83.2 | 90.5
Cc1ccc2c(c1)N=C(c1ccccc1)CC(C(Cl)Cl)=N2 | 29.4 | 18
COc1ccc(/C=C/c2nc3ccccc3c(=O)o2)cc1 | 83.2 | 83.6
C/C(=N\NC(=O)c1ccccc1O)c1ccc(Br)s1 | 57.8 | 69.5
N/C(=N\OC(=O)c1ccc([N+](=O)[O-])cc1Cl)c1ccccn1 | 90.2 | 87.3
C=CCN1C=CC(=C/C=C(/C#N)C(=O)OCC)C=C1 | 50.2 | 41.9
CC(=O)Oc1ccccc1/C=C/c1nc2ccccc2c(=O)o1 | 83.7 | 84.8
N/C(=N\OC(=O)COc1ccc(Cl)cc1Cl)c1ccccn1 | 37 | 52.3
Cc1ccccc1Nc1nc(N)nc(CCl)n1 | 98.5 | 96.2
COc1ccc2oc(-c3ccc(NC(=O)c4ccc(N5CCOCC5)c([N+](=O)[O-])c4)cc3)nc2c1 | 52 | 24.4
